This is an account of results in PubChem BioAssay (EPA / NIEHS).

Inconclusive results are not listed. Activity calls are given as the source filed them. Rule for the calls: active = hit-call score of the fitted dose curve at least 0.9, where 1 is the maximum; inconclusive = response in the unintended direction; inactive = score below 0.9.

Sequence of human Raf-1 Proto-Oncogene, serine/threonine Kinase (RAF1), RAF1 (gene 5894) (P04049 whole entry, looked up): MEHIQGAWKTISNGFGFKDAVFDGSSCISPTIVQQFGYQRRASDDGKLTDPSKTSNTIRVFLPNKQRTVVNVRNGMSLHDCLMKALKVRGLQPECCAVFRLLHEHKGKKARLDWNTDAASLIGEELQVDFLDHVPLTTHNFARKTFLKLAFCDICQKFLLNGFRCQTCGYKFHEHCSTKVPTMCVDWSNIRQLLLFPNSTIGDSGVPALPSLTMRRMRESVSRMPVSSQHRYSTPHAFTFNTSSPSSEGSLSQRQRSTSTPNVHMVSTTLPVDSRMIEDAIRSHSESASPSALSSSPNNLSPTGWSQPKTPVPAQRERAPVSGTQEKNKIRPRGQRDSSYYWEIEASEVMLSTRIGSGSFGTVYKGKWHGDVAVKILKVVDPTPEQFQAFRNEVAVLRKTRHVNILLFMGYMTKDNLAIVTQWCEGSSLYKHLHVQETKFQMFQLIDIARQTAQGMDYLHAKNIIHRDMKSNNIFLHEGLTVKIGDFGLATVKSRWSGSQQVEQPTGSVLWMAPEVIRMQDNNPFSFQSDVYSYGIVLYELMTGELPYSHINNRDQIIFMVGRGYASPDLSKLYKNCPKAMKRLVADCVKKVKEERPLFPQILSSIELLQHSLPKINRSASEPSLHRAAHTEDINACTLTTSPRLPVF

This assay deals with human Raf-1 Proto-Oncogene, serine/threonine Kinase (RAF1), RAF1 (gene 5894) (UniProt P04049). Put plainly: NVS_ENZ_hRAF1: NovaScreen (NVS) Enzymatic Assay for human Raf-1 Proto-Oncogene, serine/threonine Kinase (RAF1) (AID 2283216). The procedure:
NVS_ENZ_hRAF1 is a biochemical, single-readout assay that uses extracted gene-proteins in a cell-free assay. Measurements were taken 1 hour after chemical dosing in a 384-well plate.NVS_ENZ_hRAF1 is one of one assay component(s) measured or calculated from the NVS_ENZ_hRAF1 assay. It is designed to make measurements of enzyme activity, a form of enzyme reporter, as detected with fluorescence intensity signals by Fluorescence and electrophoretic mobility shift technology.Data from the assay component NVS_ENZ_hRAF1 was analyzed into 1 assay endpoint. This assay endpoint, NVS_ENZ_hRAF1, was analyzed in the positive analysis fitting direction relative to DMSO as the negative control and baseline of activity. Using a type of enzyme reporter, loss-of-signal activity can be used to understand changes in the enzymatic activity as they relate to the gene RAF1. Furthermore, this assay endpoint can be referred to as a primary readout, because this assay has produced multiple assay endpoints where this one serves a enzymatic activity function. To generalize the intended target to other relatable targets, this assay endpoint is annotated to the kinase intended target family, where the subfamily is serine/threonine kinase.
Binding assays used specific radioligands (tritiated, iodinated) with non-radioactive competitive displacement ligands in agonist or antagonist protocols (as indicated) and various reference compounds and inhibitors to titrate specific binding to receptors and transporters. Most enzyme assays (CYPs, kinases, phosphatases, proteases, HDACs) used recombinant protein and specific substrates (fluorescence mostly, some colorimetric and radioactive) and inhibitors, followed by a biochemical separation of substrate and product. All assays for the biochemical HTS were initially run in duplicate at a single concentration (10 uM for CYP450 assays and 25 uM for all others). Assay-chemical combinations meeting a pre-defined threshold (e.g., 30% inhibition and other criteria defined below) were then run in singleton concentration-response format with maximum concentration of 20 uM for CYPs and 50 uM for all others. Each assay was run with positive and negative controls, and concurrent controls on every plate. The follow-up (secondary) screen tested active chemical-pairs in concentration series, as well as a few additional assays not tested in the primary screen, some selected negative inactives, and several cases re-run in the concentration series for confirmatory purposes.
For `COC(=O)c1c(Cl)nn(C)c1S(=O)(=O)NC(=O)Nc1nc(OC)cc(OC)n1`, the compound was called inactive.

On to `C[C@@H]1C[C@H]2[C@@H]3CCC4=CC(=O)C=C[C@]4(C)[C@@]3(F)[C@@H](O)C[C@]2(C)[C@@]1(O)C(=O)COP(=O)(O)O`, for which the result was inactive.

With `Cc1cc(CCN2CCN(c3nsc4ccccc34)CC2)cc2c1NC(=O)CC2(C)C`, the call was inactive.

Turning to `Cc1ccc2ncccc2c1`, the call was inactive.

For `FC(F)(F)C(F)(F)C(F)(F)C(F)(F)C(F)(F)C(F)(F)CCI`, the call was inactive.

As for `CCCCC(CC)CN1C(=O)C2C3C=CC(C3)C2C1=O` (stereo not drawn), the result was inactive.

As to `NCCO`, the compound was classed as inactive.

Take `CCO[Si](CCCNC(N)=O)(OCC)OCC`: the outcome was inactive.

On to `CCOC(=O)COc1cc(-n2ncc(C(F)(F)F)c(C)c2=O)c(F)cc1Cl`, for which the call was inactive.

As for `COC(=O)CCCCC(=O)OC`, the compound was classed as inactive.

Turning to `O=C(c1ccc(O)cc1O)c1ccc(O)cc1O`, the compound was called inactive.

As for `O=C(OCCCCCOC(=O)c1ccccc1)c1ccccc1`, the result was inactive.

Regarding `O=C(O)Cc1cc(I)c(Oc2cc(I)c(O)c(I)c2)c(I)c1`, the result was inactive.

For `S=C(S)NCCNC(=S)S.[Mn+2].[S-]C([S-])=NCCN=C([S-])[S-].[Zn+2]`, the compound was classed as inactive.

As for `Cn1c(=O)cc(Oc2ccc(F)cc2F)c2cnc(NCC(C)(C)O)nc21`, the result was inactive.

`CN(C)c1ccc(N=NS(=O)(=O)O)cc1`: the result was inactive.

`c1ccc2ncccc2c1`: the compound was called inactive.

In the case of `COc1ccc2sc(C(=O)Nc3nnn[nH]3)c(OC(C)C)c2c1`, the AC50 was 25 µM (active).

Regarding `Clc1nc(Cl)c(Cl)c(Cl)c1Cl`, the result was inactive.

Take `N[C@@H](Cc1cc(I)c(Oc2ccc(O)c(I)c2)c(I)c1)C(=O)O`: the result was inactive.

Consider `Clc1cc(Cl)c2c(c1)N=C1CCCCCN1C2`, for which the call was inactive.

In the case of `O=C(O)CCCCC(=O)O`, the result was inactive.

For the compound `CCCCCCCCCCCCc1ccccc1S(=O)(=O)O`, the AC50 was 26 µM (active).

On to `Cc1cc2c(cc1C(F)(F)F)N(C(=O)Nc1ccc(Oc3cccnc3C)nc1)CC2`, for which the AC50 is 6.86 µM (active).

As for `O=C(O)c1ccccc1C(c1ccc(O)cc1)c1ccc(O)cc1`, the result was inactive.

For the compound `CC[C@H](c1ccc(O)cc1)[C@@H](CC)c1ccc(O)cc1`, the AC50 is 38.5 µM (active).

Turning to `CN1C(=O)N(c2ccccc2Br)Cc2cnc(Nc3ccc4c(c3)OCC(CO)O4)nc21` (stereo not drawn), the AC50 is 0.00359 µM (active).

In the case of `CC/C(=C(/CC)c1ccc(O)cc1)c1ccc(O)cc1`, the outcome was inactive.

Take `COc1ccc(/C=C/S(=O)(=O)NC(=O)c2ccc(C)cc2Cl)cc1`: the compound was classed as inactive.

Take `C#CC(O)C(CC)CCCC` (stereo not drawn): the call was inactive.

For `CC(C)CCCCCCc1ccc(O)cc1`, the compound was classed as inactive.

`O=C(O)c1cc(N=Nc2ccc(S(=O)(=O)Nc3ccccn3)cc2)ccc1O`: the compound was classed as inactive.

As to `CCc1c(C(=O)NN2CCCCC2)nn(-c2ccc(Cl)cc2Cl)c1-c1ccc(Br)cc1`, the compound was classed as inactive.

As to `O=C(O)Cc1cc(I)c(Oc2ccc(O)c(I)c2)c(I)c1`, the result was inactive.

Turning to `O=C(O)c1cccc(N(Cc2cccnc2)c2ccc(OC(F)F)c(OC(F)F)c2)c1`, the outcome was inactive.

For `CC(C)(C)[C@@H](O)[C@@H](Cc1ccc(Cl)cc1)n1cncn1`, the call was inactive.

Take `Cc1ccc(N)cc1O`: the outcome was inactive.

Regarding `Cc1ncc([C@@H](CCCCCCc2ccc3c(n2)NCCC3)CC(=O)O)cn1`, the outcome was inactive.

In general, AC50 refers to the concentration giving half of the maximal activity seen.
